Assay results: the supplement of paper PMC13380429

Test system: Vero E6 infected with SARS-CoV-2
Assay: inhibition of SARS-CoV-2 cytopathic effect; higher = more antiviral protection, active = above 15
Conditions: 48 h

Measured: inhibition of SARS-CoV-2 cytopathic effect

COc1nc(N)nc2c1ncn2[C@@H]1O[C@H](CO)[C@@H](O)[C@@H]1O [nelarabine]
inactive: 1 nM -1.29% | 8.33 nM -1.48% | 100 nM -0.71% | 833.33 nM -0.9% | 10000 nM 1.12%

CCCCCCOc1cc2c(cc1N(C)c1ncc(C(=O)O)cn1)C(C)(C)CCC2(C)C
inactive: 1 nM -1.61% | 8.33 nM 3.1% | 100 nM 3.71% | 833.33 nM 4.08% | 10000 nM 5.06%

c1ccc2nc(C3=NCCN3)cnc2c1
inactive: 1 nM 2.54% | 8.33 nM 1.85% | 100 nM 1.24% | 833.33 nM 4.82% | 10000 nM 2.03%
